# Most compounds without a hit are left out; they make up all but 1.6% or so of the library.
# KCNQ2 block = blocks the rat KCNQ2 potassium channel | O88943 | CHO-K1 KCNQ2, FluxOR thallium flux, 20 min; hits give low values | B-score at 10 µM | 310,000 compounds, 1.1% hits | AID 2156;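 active = fluorescence ratio B-score at most minus 3 library SDs, with starting brightness B-score within 2 library SDs, cut at about -5.5 in these data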
# KCNQ2 enhance = KCNQ2 (rat) channel potentiation; 310,000 compounds, 0.54% hits; B-score at 10 µM; O88943; CHO-K1 KCNQ2, FluxOR thallium flux fluorescence; hits give high values;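 active = fluorescence ratio B-score at least 3 SD of library B-scores, with initial fluorescence B-score within 3 of them, cut at about 5.3 in these data; same plate scores as AID 2156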;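 note: B-score of peak minus minimum over baseline fluorescence ratio after K+ and Tl+ stimulus; positive B-score means potentiation of KCNQ2 with more thallium influx and brighter signal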
# * marks the source's active call; other numbers are inactive results; i = inactive; · = no result shown.
SMILES,KCNQ2 block,KCNQ2 enhance
CCOc1ccc(OCCNCc2ccc(OC(C)C(=O)N(C)C)c(OCC)c2)cc1 (centres undefined),i,1.3
O=C(Nc1cccc(Cl)c1N1CCCC1)c1cc2ccccc2o1,-6.2*,-6.2
CC(C)CN(CC(C)C)C1=N/C(=C\c2ccco2)C(=O)N1c1ccccc1,-7.4*,-7.4
COc1ccc(N(CCC(=O)Nc2ccccc2F)S(=O)(=O)c2ccc(C)cc2C)cc1,i,·
CCn1c(SCC(=O)Nc2nc(C)cs2)nnc1-c1ccncc1,i,·
FC(F)(F)c1ccc(Cl)c(-n2c(-c3cc(C4CC4)[nH]n3)n[nH]c2=S)c1,i,1.5
CC(C)(C)NC(=S)NC(=O)C12CCC3CC(CC(C3)C1)C2,-5.7*,-5.7
CCc1cc(C(=O)O)c(NC(=O)C(c2ccccc2)c2ccccc2)s1,i,1.3
CC1CC(=O)N(CC(=O)Nc2ccccc2F)c2ccccc2S1(=O)=O (centres undefined),i,·
CSC1=C(C#N)C(CC(C)C)C2=C(CCCC2=O)N1 (centres undefined),i,1.4
CCOC(=O)c1c(NC(=O)OC)sc2c1CCC2,i,0.81
Cc1ccc(OCC(=O)N/N=C2\CCOc3c(C)cccc32)cc1,-6.8*,-6.8
CCOc1ccc(NC(=O)CN(C)C(=O)CC2OC(=O)c3ccccc32)cc1OCC (centres undefined),i,0.31
CCN(C(=O)COC(=O)c1ccc(Cl)cc1N)C1CCCCC1,-6.4*,-6.4
COc1cccc(CC(=O)NNC(=O)c2c(-c3ccccc3)noc2C)c1,i,0.02
Cc1ccc(S(=O)(=O)NC(CC(C)C)C(=O)Oc2ccc3c4c(c(=O)oc3c2)CCC4)cc1 (centres undefined),-7.9*,-7.9
CC1Sc2ccc(S(=O)(=O)N3CCC(C(=O)NCC(C)c4ccccc4)CC3)cc2NC1=O (centres undefined),i,1
Cc1cc(C)n(C(=O)c2cccc(S(=O)(=O)N3CCOCC3)c2)n1,i,·
Cn1c(O)c(N=Nc2ccccc2)c2ccccc21,i,0.09
CC1=NN(C(=O)c2cccnc2)C(O)(C(F)(F)F)C1 (centres undefined),i,11*
COc1ccccc1CNC(=O)c1ccc2nc(N3CCOCC3)sc2c1,i,·
Cc1ccc(NC(=O)CS(=O)CC(=O)NC23CC4CC(CC(C4)C2)C3)cc1 (centres undefined),i,0.02
COC(=O)c1ccc(CNC(=O)C23CC4CC(CC(C4)C2)C3)cc1,i,·
CCN(CC)c1ccc(NC(=O)CCN2C(=O)c3ccccc3S2(=O)=O)c(C)c1,i,1.1
O=C(CSc1nc2ccccc2s1)N1c2ccccc2Sc2ccc(C(F)(F)F)cc21,-6.5*,-6.5
SMILES,KCNQ2 block,KCNQ2 enhance
COc1ccccc1CNC(=O)c1cc(-c2ccccc2)nn1CC1CC(c2cccnc2)=NO1 (centres undefined),-6.1*,-6.1
CCCCC1CCC(C(=O)N(CCOC)c2c(N)n(CCCC)c(=O)[nH]c2=O)CC1 (centres undefined),i,0.62
CC(C)OC(=O)/C(=C\c1cccc2ccccc12)NC(=O)c1ccccc1,i,·
N/C(=N\O)c1ccc(Cl)cc1Cl,i,·
N#CCCN(C(=O)c1cc2c(s1)-c1ccccc1S(=O)(=O)C2)c1ccccc1,i,1.3
Cc1ccc(S(=O)(=O)N2CCN(CC(=O)NC3CCCc4ccccc43)CC2)c(C)c1 (centres undefined),-6.1*,-6.1
CN(Cc1ccccc1)C(=O)CCn1c(=O)c2cccn2c2cccnc21,i,·
Cc1cc(/C=C2\SC(=S)NC2=O)cc(C)c1O,i,0.89
CC(C)(C)c1ccccc1OCCOCCNCc1ccccc1,i,·
CN(C)/C(=N\S(=O)(=O)c1ccc(Cl)cc1)c1ccc(F)cc1,i,3.3
CNS(=O)(=O)c1cc(C(=O)OCC(=O)NC2CCCc3ccccc32)ccc1Cl (centres undefined),i,·
CCOc1ccc(C(=O)N2CCN(c3cccc(C)c3C)CC2)cc1,-5.8*,-5.8
COc1ccc(Br)cc1S(=O)(=O)n1nc(C)cc1C,i,0.01
Cc1ccccc1-n1nc2c(c1NC(=O)c1ccc(Br)o1)CSC2,-5.9*,-5.9
COc1cc(-c2nc3cnccn3c2Nc2ccccc2)ccc1O,i,0.45
N/C(=N\OC(=O)CC1CCCCC1)c1ccc(Br)cc1,i,·
N#C/C(=C\c1ccc([N+](=O)[O-])cc1)C(=O)NCCCn1ccnc1,-5.6*,-5.6
O=C(N/N=C\c1ccco1)Nc1cccc(Cl)c1,i,6*
CCc1ccc(-c2nc(CS(=O)CC(=O)NCc3ccco3)c(C)o2)cc1 (centres undefined),i,2.5
CC(C)OC(=O)CSc1nc2c(c(C3CC=CCC3)c1C#N)CCC2 (centres undefined),-6*,-6
COc1cc(C2c3[nH]c4ccccc4c3C[C@H]3C(=O)N(C4CC4)CC(=O)N23)ccc1OC(C)C (some centres undefined),i,1
O=C(O)CSCC(=O)Nc1ccccc1SCCS(=O)(=O)c1ccc(Cl)cc1,i,0.1
Cc1occc1C(=O)NC(C)CCc1ccccc1 (centres undefined),i,0.55

# Bioassay records deposited in PubChem by Johns Hopkins Ion Channel Center.
